FLuc modulator – firefly luciferase modulation, counter-screen for miR-21 project; P08659; Potency, µM (titrated, usually from 57.5 µM), most hits filed as inhibitors; hit rate 6.9% among 360,000; purified FLuc, Km substrates, luminescence inhibition; AID 588342; also: nearly all actives have a fitted effect of over 55% in size
Target sequence (P08659 whole entry, looked up): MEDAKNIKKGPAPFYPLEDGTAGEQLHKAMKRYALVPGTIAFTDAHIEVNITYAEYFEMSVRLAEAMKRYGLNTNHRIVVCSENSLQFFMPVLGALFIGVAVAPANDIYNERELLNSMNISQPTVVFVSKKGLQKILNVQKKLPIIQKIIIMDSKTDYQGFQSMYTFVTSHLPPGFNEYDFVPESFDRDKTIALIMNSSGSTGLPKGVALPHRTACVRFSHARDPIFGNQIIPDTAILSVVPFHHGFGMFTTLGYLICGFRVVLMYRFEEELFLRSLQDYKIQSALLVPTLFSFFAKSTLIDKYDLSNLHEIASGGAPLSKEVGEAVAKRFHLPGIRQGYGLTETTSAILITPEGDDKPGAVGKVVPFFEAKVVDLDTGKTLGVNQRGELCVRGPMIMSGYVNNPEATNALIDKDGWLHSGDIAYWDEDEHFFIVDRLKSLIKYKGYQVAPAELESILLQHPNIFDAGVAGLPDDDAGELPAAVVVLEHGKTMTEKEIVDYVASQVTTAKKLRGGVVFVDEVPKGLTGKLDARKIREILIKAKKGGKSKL
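Biochemical qHTS of compounds, final roughly 60 µM downward over six points, against 10 nM purified firefly luciferase using Km concentrations of substrates (10 uM D-luciferin, 10 uM ATP) in Tris acetate pH 7.5 buffer; luminescence output.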
uPA surface inh – cell surface uPA generation inhibition | cell surface uPA generation assay, qHTS | Potency, µM (series often up to 38.3 µM), actives largely listed as inhibitors | hit rate 0.31% among 330,000; active = well fitted inhibition curve with a large enough effect; inconclusive = small, poorly fitted or top-dose-only effect; inactive = no such curve, though single readings can be large or run the other way; tested in mouse RAW 264.7 cells; also: nearly all actives have a fitted effect of over 55% in size
NPC1 prom act – NPC1 promoter activation | Huh7 NPC1 promoter luciferase reporter, 24 h | Potency, µM (highest dose often 9.22 µM), most hits filed as activators | hit rate 2.4% among 320,000; also: nearly all actives have a fitted effect of over 60% in size
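Huh7 cells stably carrying NPC1 promoter–luciferase, plated in Opti-MEM with 10% FBS for 2 h, were exposed to compound in DMSO for 24 h at 37 °C; luciferase reagent was added for 10 min and luminescence read.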
SMN2 splice up – SMN2 splice variant enhancement; HEK293 SMN2-luciferase splicing reporter, luminescence, 30-36 h; Potency, µM (highest dose often 46.1 µM), usual class: activators; hit rate 2.8% among 210,000; also: nearly all actives have a fitted effect of over 55% in size
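HEK293 cells carry an SMN2 […]–luciferase reporter in which exon 7 inclusion puts luciferase in frame. Cells were plated 10-12 h before compound addition, then incubated 30-36 h at 37C. ONE-Glo luminescence was read; sodium butyrate at 4.5 mM final served as control.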
ELG1 genotox – induces genotoxicity in HEK293T cells with luciferase-tagged ELG1; HEK293T ELG1-luciferase reporter, luminescence, 16 h; AID 504466; Potency, µM (highest dose often 46 µM), actives largely listed as activators; hit rate 1.3% among 330,000; also: nearly all actives have a fitted effect of over 60% in size
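Step 1: seed 2,000 HEK293T ELG1-luciferase cells per well. Step 2: add compound or DMSO, incubate 16 hr at 37 °C. Step 3: ONE-Glo, 30 min at room temperature, read luminescence.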
Rab9 prom act – activates the Rab9 promoter. Huh7 Rab9 promoter-luciferase reporter, luminescence, 24 h. Potency, µM (doses to about 9.22 µM), usual class: activators. hit rate 2.8% among 320,000; also: nearly all actives have a fitted effect of over 60% in size
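Huh7 cells stably carrying Rab9 promoter–luciferase reporter, plated 1500 cells/well, compound added after 2 h and incubated 24 h at 37 °C; luciferase luminescence then read after 10 min with detection reagent.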
Of the large screens only hits and unclear results are named; the others gave an inactive call. Sampled rows, rich in hits. Any-hit rate of the full collection: about 7.3%. Unless noted, calls follow the shape of the dose curve; as a rule, active = well fitted curve in the direction sought with a large enough effect; inconclusive = small, poorly fitted or top-dose-only effect, or another doubt; inactive = no such curve, though single readings can be large; an effect the other way counts as inactive or inconclusive.

NC(=O)[C@H]1CC2(CC(c3cccc(NC(=O)COc4ccc(Cl)cc4)c3)=NO2)CN1C(=O)[C@H]1CCC(=O)N1 (some centres not stated)	FLuc modulator 12µM (no result: SMN2 splice up)
O=C(Nc1ccccc1N1CCCC1)c1ccc(N2CCCC2=O)cc1	none (no result: SMN2 splice up)
CCOC(=O)N1CCC(NC(=O)c2ccc3c(Cl)c4c(nc3c2)CCCC4)CC1	uPA surface inh inconclusive
Cc1ccc(OCc2ccc(C(=O)Nc3ccc(S(N)(=O)=O)cc3)o2)cc1	none
CS(=O)(=O)c1ncc(Cl)c(C(=O)N2CCN(c3cccc(Cl)c3)CC2)n1	none (no result: FLuc modulator, uPA surface inh, NPC1 prom act, ELG1 genotox, Rab9 prom act)
C=CCOc1ccccc1CNc1ccc2c(c1)OCCO2	FLuc modulator 0.849µM, NPC1 prom act inconclusive, ELG1 genotox inconclusive, Rab9 prom act inconclusive
CCCc1cc(=O)n2[nH]c(-c3ccco3)nc2n1	FLuc modulator 15µM (no result: uPA surface inh)
Cc1cccc(OCC(=O)OCc2cc(=O)n3nc(-c4cccs4)sc3n2)c1	none (no result: uPA surface inh, NPC1 prom act, SMN2 splice up, ELG1 genotox, Rab9 prom act)
Cc1cc(OCC(=O)N2CCOCC2)ccc1NC(=O)c1ccccc1C	FLuc modulator 7.6µM, ELG1 genotox inconclusive (no result: SMN2 splice up, Rab9 prom act)
O=C(Cc1c[nH]c2ccccc12)NCc1ccc(Cl)cc1Cl	FLuc modulator 21µM
O=C(Nc1nc2ccc(F)cc2s1)c1ccc(N2CCCC2=O)cc1	NPC1 prom act 0.398µM, ELG1 genotox 0.461µM, Rab9 prom act 0.316µM (no result: SMN2 splice up)
CN(C)c1ccc(N=Cc2nc(-c3ccccc3)oc2OC(=O)c2cccc(Cl)c2)cc1	FLuc modulator inconclusive, NPC1 prom act inconclusive, SMN2 splice up 11µM, ELG1 genotox inconclusive, Rab9 prom act 4.5µM
O=C1N=c2ccccc2=C1c1sc(Nc2ccc(O)cc2)nc1O	FLuc modulator inconclusive
COc1ccc(-n2c(=O)c(CCc3ccccc3)nc3cnc(N(C)C)nc32)cc1	none (no result: FLuc modulator, uPA surface inh, NPC1 prom act, ELG1 genotox, Rab9 prom act)
O=C(CCS(=O)(=O)c1ccccc1)Nc1ccc(S(=O)(=O)Nc2nccs2)cc1	none (no result: FLuc modulator, NPC1 prom act, SMN2 splice up, Rab9 prom act)
Cc1cccc(N2CCN(C(=O)C3CCCN(S(=O)(=O)c4ccc5c(c4)oc(=O)n5C)C3)CC2)c1C (configuration not stated)	none (no result: uPA surface inh, NPC1 prom act, ELG1 genotox, Rab9 prom act)
COc1ccc(CCNC(=O)C(C)n2c(=O)cc(-c3ccccc3)c3c(C)nn(C)c32)cc1OC (configuration not stated)	none (no result: uPA surface inh, NPC1 prom act, SMN2 splice up, ELG1 genotox, Rab9 prom act)
COc1ccc(C(=O)COC(=O)c2cncc(Br)c2)cc1	FLuc modulator inconclusive (no result: SMN2 splice up)
O=C(Nc1ccc(-c2nc3ccccc3s2)c(OC(=O)c2ccccc2)c1)c1ccccc1	FLuc modulator inconclusive, NPC1 prom act 1.58µM, SMN2 splice up 2.82µM, ELG1 genotox inconclusive, Rab9 prom act 1.41µM
COc1ccc(Cn2ccc3nc(C)c(C(=O)N4CCN(c5cc(C)ccc5C)CC4)cc3c2=O)cc1	none (no result: uPA surface inh, NPC1 prom act, SMN2 splice up, ELG1 genotox, Rab9 prom act)
O=C(Nc1c(-c2ccccc2)nc2ccccn12)c1cccs1	none
C/C=C(/C)C(=O)Nc1cccc(C2=NOC3(C2)C[C@H](C(N)=O)N(C(=O)COc2ccc(Cl)cc2)C3)c1 (some centres not stated)	none (no result: SMN2 splice up)
CCOC(=O)N1CCc2c(sc3c2c(=O)n(-c2ccc(Cl)cc2)c(=O)n3CC(=O)Nc2ccccc2)C1	none (no result: uPA surface inh, NPC1 prom act, SMN2 splice up, ELG1 genotox, Rab9 prom act)
COc1cc(OC)c2c(=O)cc(-c3cccnc3)oc2c1	FLuc modulator inconclusive, ELG1 genotox inconclusive (no result: SMN2 splice up)
CC(=O)Nc1ccc(-c2nnc(SCC(=O)c3ccc([N+](=O)[O-])cc3)o2)cc1	none (no result: uPA surface inh, NPC1 prom act, ELG1 genotox, Rab9 prom act)
C/C(=N/OC(=O)c1c(F)cccc1F)c1nccs1	FLuc modulator 4.8µM (no result: uPA surface inh)
CC(C)n1nnnc1SCC(=O)N1N=C(c2cccs2)CC1c1cccs1 (configuration not stated)	FLuc modulator 24µM, Rab9 prom act inconclusive (no result: SMN2 splice up)
COc1ccc2nc(NC3=NCCC3)sc2c1	FLuc modulator 12µM, NPC1 prom act 3.5µM, SMN2 splice up inconclusive, ELG1 genotox inconclusive, Rab9 prom act 3.2µM
COc1cccc(OC)c1C(=O)NCCc1ccccc1	none (no result: FLuc modulator, NPC1 prom act, SMN2 splice up, ELG1 genotox, Rab9 prom act)
COC(=O)c1scc(C)c1N/N=C(\C)c1ccc(F)cc1	none
COc1cc(/C=C/c2noc(-c3ccccc3O)n2)ccc1OC(C)=O	FLuc modulator 12µM, NPC1 prom act inconclusive, ELG1 genotox 13µM, Rab9 prom act inconclusive (no result: SMN2 splice up)
Cc1nc2cc(-c3cccc(F)c3)nn2c(N2CCN(C(=O)c3ccco3)CC2)c1C	FLuc modulator 17µM, ELG1 genotox inconclusive
O=C(Nc1nc(-c2ccccc2)ns1)c1ccncc1	FLuc modulator 11µM (no result: SMN2 splice up)
COc1cc(/C=C2\N=C(c3ccccc3)OC2=O)ccc1OC(C)=O	FLuc modulator 15µM, uPA surface inh inconclusive (no result: SMN2 splice up)
Cc1ccc(C)c(CSC2=NC(C)(C)Nc3ccccc32)c1	none (no result: uPA surface inh, NPC1 prom act, SMN2 splice up, ELG1 genotox, Rab9 prom act)
